Laboratory results from PubChem BioAssay AID1494158 (National Center for Advancing Translational Sciences (NCATS), 2020).
Results filed as inconclusive are left out. A number with no mark means an inactive call. Calls of active or inactive are those of the source. The call rests on the fitted dose curve.

test: VSV-G qHTS counterscreen for inhibitors of SARS-S pseudo-typed particle cell entry; details: VSV-G pseudotyped particle entry counterscreen, luciferase; series mostly up to 57.1 µM; activity, negative = inhibition: at the top concentration

SMILES | Potency | activity, negative = inhibition [%]
O=c1c(C2CC(c3ccc(-c4ccc(Br)cc4)cc3)Cc3ccccc32)c(O)sc2ccccc12 (configuration not stated) | 15.2 µM (active) | 
CC(C)OC(=O)[C@H](C)N[P@](=O)(CO[C@H](C)Cn1cnc2c(N)ncnc21)Oc1ccccc1 | 0.242 µM (active) | 
Cc1cc(C(C#N)c2ccc(Cl)cc2)c(Cl)cc1NC(=O)c1cc(I)cc(I)c1O (configuration not stated) | 30.4 µM (active) | 
CC[C@@]1(O)C(=O)OCc2c1cc1n(c2=O)Cc2cc3c([N+](=O)[O-])cccc3nc2-1 | 0.124 µM (active) | 
Cc1nnc2n1-c1sc(CCc3ccc(CC(C)C)cc3)cc1C(c1ccccc1Cl)=NC2C (configuration not stated) | 27.1 µM (active) | 
COc1cc2nccc(Oc3ccc(NC(=O)C4(C(=O)Nc5ccc(F)cc5)CC4)cc3)c2cc1OC | 21.5 µM (active) | 
COc1cccc2c1C(=O)c1c(O)c3c(c(O)c1C2=O)C[C@@](O)(C(=O)CO)C[C@@H]3O[C@H]1C[C@H](N)[C@H](OC2CCCCO2)[C@H](C)O1 (some centres not stated) | 9.61 µM (active) | 
CCCN1C[C@H](C)[C@@H](O)[C@](C)(O)[C@@H](CC)OC(=O)[C@H](C)[C@@H](O[C@H]2C[C@@](C)(OC)[C@@H](O)[C@H](C)O2)C(C)[C@@H](O[C@@H]2O[C@H](C)C[C@H](N(C)C)[C@H]2O)[C@](C)(O)C[C@H]1C (some centres not stated) |  | -19.8
CN1CC[C@H](CN2c3ccccc3Sc3ccccc32)C1 |  | -2.37
CC(C)C[C@H](NC(=O)[C@H](CCc1ccccc1)NC(=O)CN1CCOCC1)C(=O)N[C@@H](Cc1ccccc1)C(=O)N[C@@H](CC(C)C)C(=O)[C@@]1(C)CO1 | 0.764 µM (active) | 
C[C@]12CC[C@H](O)C[C@H]1CCC1C2CC[C@]2(C)[C@@H](c3ccc(=O)oc3)C[C@H]3O[C@]132 (some centres not stated) | 9.61 µM (active) | 
COc1ccc2cc1Oc1ccc(cc1)C[C@H]1c3c(cc4c(c3Oc3cc5c(cc3OC)CCN(C)[C@@H]5C2)OCO4)CCN1C | 21.5 µM (active) | 
COc1cccc2c1C(=O)c1c(O)c3c(c(O)c1C2=O)C[C@@](O)(C(=O)CO)CC3OC1CC(N2CCOC(OC)C2)C(O)C(C)O1 (some centres not stated) | 0.108 µM (active) | 
C=C1c2c(Cl)ccc(O)c2C(O)=C2C(=O)[C@@]3(O)C(O)=C(C(N)=O)C(=O)[C@@H](N(C)C)[C@@H]3[C@@H](O)[C@H]12 | 15.2 µM (active) | 
O=c1ccc2ccccc2o1 |  | 0
CCc1c2c(nc3ccc(OC(=O)N4CCC(N5CCCCC5)CC4)cc13)-c1cc3c(c(=O)n1C2)COC(=O)[C@]3(O)CC |  | 0

SMILES | Potency | activity, negative = inhibition [%]
N=C(N)c1ccc(OCCCCCOc2ccc(C(=N)N)cc2)cc1 | 21.5 µM (active) | 
CC(CN(C)C)CN1c2ccccc2CCc2ccccc21 (configuration not stated) |  | -27.2
NCCNc1ccc(NCCN)c2c1C(=O)c1ccncc1C2=O | 3.41 µM (active) | 
C[n+]1c2cc(N)ccc2cc2ccc(N)cc21 (tested in a mixture with another compound) | 4.82 µM (active) | 
CC(C)(C)c1ccc(C(=O)CCCN2CCC(OC(c3ccccc3)c3ccccc3)CC2)cc1 | 27.1 µM (active) | 
N#CC(c1ccc(Cl)cc1)c1c(Cl)cc(-n2ncc(=O)[nH]c2=O)cc1Cl (configuration not stated) | 10.8 µM (active) | 
CN(C)CCOC(c1ccccc1)c1ccc(Br)cc1 (configuration not stated) |  | 0
CCn1cc(C(=O)O)c(=O)c2cc(F)c(N3CCNC(C)C3)c(F)c21 (configuration not stated) |  | 0
Nc1nc(Cl)nc2c1ncn2C1CC(O)C(CO)O1 (configuration not stated) | 5.41 µM (active) | 
Nc1ccn([C@@H]2O[C@H](CO)[C@@H](O)C2(F)F)c(=O)n1 | 0.171 µM (active) | 
C=C(C)[C@H]1Cc2c(ccc3c2O[C@@H]2COc4cc(OC)c(OC)cc4[C@@H]2C3=O)O1 | 0.0383 µM (active) | 
COC(=O)C[C@](O)(CCCC(C)(C)O)C(=O)O[C@@H]1C(OC)=C[C@]23CCCN2CCc2cc4c(cc2[C@H]13)OCO4 | 1.36 µM (active) | 
CC[C@@]1(O)C(=O)OCc2c1cc1n(c2=O)Cc2c-1nc1ccccc1c2/C=N/OC(C)(C)C | 0.0764 µM (active) | 
COc1cccc2c1C(=O)c1c(O)c3c(c(O)c1C2=O)C[C@@](O)(C(=O)CO)C[C@@H]3O[C@H]1C[C@H](N)[C@@H](O)[C@H](C)O1 | 4.82 µM (active) | 
Cc1cn([C@H]2C[C@H](N=[N+]=[N-])[C@@H](CO)O2)c(=O)[nH]c1=O | 3.41 µM (active) | 
Cc1c(N)nc(C(CC(N)=O)NCC(N)C(N)=O)nc1C(=O)NC(C(=O)NC(C)C(O)C(C)C(=O)NC(C(=O)NCCc1nc(-c2nc(C(=O)NCCCN[C@@H](C)c3ccccc3)cs2)cs1)C(C)O)C(O[C@@H]1O[C@@H](CO)[C@@H](O)[C@H](O)[C@@H]1O[C@H]1O[C@H](CO)[C@@H](O)[C@H](OC(N)=O)[C@@H]1O)c1cnc[nH]1 (some centres not stated) | 0.304 µM (active) | 
